# A selection: hits, their analogues and other compounds. The true share with any hit is near 19%.
# TDP1 cell CPT = qHTS for Inhibitors of human tyrosyl-DNA phosphodiesterase 1 (TDP1): qHTS in cells in presence of CPT; chicken DT40 Tdp1-/-;hTDP1 cells + 20 nM CPT, ATP luminescence, 48 h; Potency, µM (top dose mostly 46.2 µM), without a hit: at the highest dose activity change, negative = growth inhibition, hits mostly inhibitors; 420,000 compounds, 12% hits; AID 686979, 2013; note: potency is the fitted concentration of half-maximal effect; nearly all actives have a fitted effect of over 55% in size
#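 Cell growth measured by CellTiter-Glo luminescence after a minimum 48 h, 37 C compound exposure with 20 nM CPT in Tdp1-knockout DT40 cells stably expressing hTDP1, seeded 400/well; qHTS titration format.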
# ELG1 DNA repair = qHTS screen for small molecules that inhibit ELG1-dependent DNA repair in human embryonic kidney (HEK293T) cells expressing luciferase-tagged ELG1. HEK293T ELG1-luciferase reporter, luminescence, 16 h; DNA damage induced by 5-fluorouridine. 330,000 compounds, 2.3% hits. Potency, µM (top dose mostly 46.1 µM), for the others: at the top dose activity change, negative = inhibition, usual class: inhibitors; note: potency is the fitted concentration of half-maximal effect; nearly all actives have a fitted effect of over 55% in size
#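 Luminescence from the luciferase reporter, measured 30 min after ONE-Glo reagent at room temperature, was the read-out. Beforehand, 2,000 cells per well were exposed for 16 hr at 37 °C to 5-fluorouridine together with compound or vehicle.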
# DT40 TDP1 no CPT = qHTS for Inhibitors of human tyrosyl-DNA phosphodiesterase 1 (TDP1): qHTS in cells in absence of CPT | DT40 Tdp1-/- hTDP1 cells, no CPT, ATP luminescence, 48 h | Potency, µM (doses to about 46.2 µM), for the others: at the highest dose activity change, negative = growth inhibition, most hits filed as inhibitors | 420,000 compounds, 15% hits | AID 686978, 2013; note: potency is the fitted concentration of half-maximal effect; nearly all actives have a fitted effect of over 55% in size
#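 Growth kinetics read by CellTiter-Glo luminescence after ≥48 hr at 37 °C. Cells: DT40 Tdp1-/- stably carrying human TDP1, 400 per well, compound exposure in the absence of CPT (DMSO vehicle).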
# IL-1B inflam inh = qHTS for Inhibitors of Inflammasome Signaling: IL-1-beta AlphaLISA Primary Screen. activity change, % at 57.5 µM. 360,000 compounds, 4.7% hits. THP-1 LPS/ATP IL-1B secretion, AlphaLISA, 16 h; hits give low values. AID 743279, 2014; in the data active = activity change below about -50%; inconclusive = mostly about -30% to -49%
#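 Secreted IL-1B measured by AlphaLISA bead assay after 16 h compound exposure of THP-1 cells; compounds (final up to 57.5 uM) added 1 h before LPS (250 ng/mL) and ATP (1.25 mM) stimulation; lower signal means less secretion.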
# TDP1 block = qHTS Assay for Inhibitors of Tyrosyl-DNA Phosphodiesterase (TDP1); Tyrosyl-DNA phosphodiesterase 1 (Homo sapiens), Q9NUW8; recombinant TDP1, AlphaScreen DNA substrate cleavage; AID 485290, 2010; Potency, µM (top dose mostly 130 µM), for the others: top-dose activity change, negative = inhibition, most hits filed as inhibitors; 350,000 compounds, 0.28% hits; note: potency is the fitted concentration of half-maximal effect; nearly all actives have a fitted effect of over 40% in size
# Target sequence (Q9NUW8 whole entry, looked up): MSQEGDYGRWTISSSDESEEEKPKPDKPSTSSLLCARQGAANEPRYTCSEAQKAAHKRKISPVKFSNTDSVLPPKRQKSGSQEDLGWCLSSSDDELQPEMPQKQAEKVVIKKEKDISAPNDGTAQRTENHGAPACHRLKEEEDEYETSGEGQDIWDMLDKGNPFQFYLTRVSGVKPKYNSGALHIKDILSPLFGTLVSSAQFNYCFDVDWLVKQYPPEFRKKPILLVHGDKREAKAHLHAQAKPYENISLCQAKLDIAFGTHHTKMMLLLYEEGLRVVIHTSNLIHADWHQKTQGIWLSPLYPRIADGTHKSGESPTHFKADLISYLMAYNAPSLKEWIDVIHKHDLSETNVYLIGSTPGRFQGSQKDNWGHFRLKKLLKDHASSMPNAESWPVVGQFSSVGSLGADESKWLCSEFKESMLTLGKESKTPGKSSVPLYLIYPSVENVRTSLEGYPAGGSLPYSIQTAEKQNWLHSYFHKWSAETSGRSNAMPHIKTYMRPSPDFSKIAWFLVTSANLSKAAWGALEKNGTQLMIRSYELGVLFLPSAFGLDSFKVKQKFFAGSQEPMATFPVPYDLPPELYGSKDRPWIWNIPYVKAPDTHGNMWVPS
#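 Tdp1 1 nM final; 15 min RT w/ cpd; substrate 15 nM, 5 min; beads 10 ug/ml, 10 min; AlphaScreen read. Neg ctrl: no enzyme.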
# Giardia kill = Small Molecules that selectively kill Giardia lamblia: qHTS; Giardia lamblia trophozoite viability; activity change, % at 7.66 µM, hits read low; 340,000 compounds, 0.15% hits; AID 540267, 2011; in the data active = activity change below about -80%; inconclusive = between about -30% and that limit;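 note: parasites exposed to compound for two days anaerobically before the ATP read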
#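 Luminescent ATP signal served as the viability read-out, measured 15-30 min after adding ATP detection reagent to trophozoites that had been incubated with compounds for 48 hrs at 37 deg C anaerobically at 100 cells/well.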
# * hit, by the source's call; ? = inconclusive; / = not tested or not shown; [ ] = dose if it differs, or a comment. Unless noted, calls come from the whole dose curve; as a rule, active = well fitted curve in the direction sought with a large enough effect; inconclusive = small, poorly fitted or top-dose-only effect, or another doubt; inactive = no such curve, though single readings can be large; an effect the other way counts as inactive or inconclusive. % is set by controls: 0 for no effect and ±100 for the full control effect.
SMILES,TDP1 cell CPT,ELG1 DNA repair,DT40 TDP1 no CPT,IL-1B inflam inh,TDP1 block,Giardia kill
CN1C[C@@H]2C(c3ccc(C(F)(F)F)cc3)C3(c4cccnc4)CC2(C3)[C@H]1c1ccccc1 (some centres undefined),?,5%,18µM*,?,13%,7
O=C(Nc1cccc(S(=O)(=O)N2CCCCC2)c1)c1ccc(S(=O)(=O)C(F)F)cc1,?,21µM*,?,-82*,7%,-2
Cc1ccc(CNC(=O)C2CCCN(c3ncnc4c3nc3n4CCCCC3)C2)cc1 (centres undefined),?,-19%,9.2µM*,17,-6%,20
Cc1ccccc1/C=N\NC(=O)c1ccccc1-n1cccc1,0%,2%,-19%,7,2%,-17
Cc1cc(C=O)c(C)n1-c1ccc(N2CCCCC2)c([N+](=O)[O-])c1,8.2µM*,-3%,21µM*,?,12%,-9
COC1=CC(=O)OC(c2cccc(C#N)c2)C1 (centres undefined),-4%,/,21%,-19,/,/
COc1ccc(OC)c(NC(=O)C2=C(C)C(=O)OC23CCCCCC3)c1,?,/,?,/,1%,/
CCCC(=O)C1=C(c2ccccc2)C(C#N)(C#N)C(C#N)=C1N,18µM*,8%,15µM*,-13,9%,-6
Cn1c(=O)c([N+](=O)[O-])c(-n2ccnc2)c2ccccc21,4.6µM*,-3%,4.1µM*,-101*,-4%,9
CCN(CC)CCn1c2c(c(SCC(=O)Nc3ccc(C(C)C)cc3)nc1=O)CCCC2,?,-9%,?,-50*,5%,-2
Clc1cc(Br)ccc1OCCOCCN1CCOCC1,-29%,30%,-27%,-15,-4%,-8
CC(=O)c1cccc(NS(=O)(=O)c2ccc(NC(=O)N3CCCCC3)cc2)c1,5.2µM*,11%,9.2µM*,9,5%,8
CC(OC(=O)[C@@H]1CCCN1C(=O)c1cccs1)C(=O)Nc1cccc([N+](=O)[O-])c1 (some centres undefined),-20%,13%,-18%,13,2%,-22
CC(=O)c1ccc(S(=O)(=O)N2CCN(S(=O)(=O)c3ccccc3C(F)(F)F)CC2)cc1,-13%,2%,12%,-12,/,29
Cc1cc(Cl)nc2ccccc12,3%,/,-3%,/,/,/
COc1ccc(-c2nnc(SCC(=O)c3[nH]c(C)c(C(C)=O)c3C)o2)cc1,13µM*,?,18µM*,49,2%,11
O=C(/C=C/c1ccccc1)Nc1cccc(C(=O)NCCCc2ccccc2)c1,?,/,?,3,/,-2
COCCCNC(=O)CCc1c(C)nc2nc(-c3cc(OC)cc(OC)c3)nn2c1C,7%,/,-5%,/,2%,/
CN(Cc1ccc(F)cc1)C(=O)C(Cc1ccccc1)NC(=O)c1ccccc1 (centres undefined),?,?,18µM*,-18,/,-2
COC(=O)CCSc1cc(NCCCOC(C)=O)c([N+](=O)[O-])c2nonc12,5µM*,/,5µM*,/,4%,-1
Cc1cnc(C(=O)OC(C)C(=O)NC2CCCc3ccccc32)cn1 (centres undefined),24%,0%,-4%,11,-11%,-8
O=C1CSC2(C(=O)N(Cc3ccccc3)c3ccccc32)N1c1ccc(Cl)cc1 (centres undefined),16µM*,/,21µM*,/,5%,/
CCCN(CCC)CCCNC(=O)c1ccc2c(c1)N(CC)C(=O)c1ccccc1S2=O (centres undefined),-4%,26%,-14%,44,6%,-2
O=C1[C@H]2[C@H]3[C@H](O)[C@H](O)C/C(=N/OC[C@@H](O)COCc4ccco4)[C@H]3CC[C@@H]2C(=O)N1Cc1ccc2c(c1)OCO2,/,/,/,/,10%[21 µM],/
CC(=O)c1ccc(N2CCN(C(=O)/C=C/c3ccc(S(=O)(=O)N4CCOCC4)cc3)CC2)cc1,18µM*,?,15µM*,13,8%,34
SMILES,TDP1 cell CPT,ELG1 DNA repair,DT40 TDP1 no CPT,IL-1B inflam inh,TDP1 block,Giardia kill
COc1ccc(-n2nc(C#N)c(Cl)cc2=O)cc1,3.3µM*,?,4.6µM*,-106*,3%,14
Cc1ccc(/C=C/C(=O)c2ccccc(=O)c2O)c(C)c1,15µM*,-27%,21µM*,-104*,9%,9
O=C(CS(=O)(=O)c1cccc2nsnc12)N1CCN(c2cccc(C(F)(F)F)c2)CC1,8.2µM*,/,21µM*,/,0%,/
O=C(Nc1ccc(F)cc1)c1oc2ccccc2c1NC(=O)C1CCCCC1,?,/,29µM*,/,-4%,/
CCOc1ccc(S(=O)(=O)NCc2ccccc2Cl)cc1C(N)=O,?,-7%,?,-58*,1%,-4
CCOc1ccc(NC(=O)c2sc3nc4c(cc3c2N)CN(Cc2ccccc2)CC4)cc1,?,/,?,/,3%,/
Cc1csc(C(C)N(C)C(=O)c2cc(NC(=O)C3CCC3)c3c(c2)nc(-c2ccncc2)n3C)n1 (centres undefined),9%,/,6%,/,/,/
CCN(CCCNC(=O)c1cc2c(=O)[nH]c3ccc(C)cc3c2s1)c1ccc(C)cc1,?,/,?,/,4%,/
CCOC(=O)c1c(C)nn(-c2ccc(NC(=O)/C=C/C(=O)O)cc2)c1C,-14%,?,1.5µM*,0,/,16
CCOC(=O)N1CCN(C(=O)c2ccccc2NS(=O)(=O)c2ccc(C)cc2)CC1,-8%,8%,-18%,12,6%[56.1 µM],0
CC(C)CNS(=O)(=O)c1ccccc1C(=O)N1CCCCC1,-17%,?,-6%,-3,4%,-9
O=C(Nc1ccnn1C1CCN(C(=O)c2cnsn2)CC1)c1cccc(F)c1,-1%,?,-18%,-5,1%,-7
CCCN(Cc1ccc(C)cc1)C(=O)c1ccc(CNS(=O)(=O)c2ccc(C(C)=O)cc2)cc1,?,?,?,-8,1%,-8
COc1cccc(CSc2nc3cc(OC)c(OC)cc3c3nc(CCn4nc(C)cc4C)nn23)c1,-7%,/,-1%,/,-2%,/
Cn1c(C(=O)N2CCCC2)cc2c(=O)n(C)c3ccccc3c21,-17%,-14%,-25%,-14,3%,5
O=S(=O)(NCCc1ccc(Cl)cc1)c1ccc(N2CCCCS2(=O)=O)cc1,18µM*,/,23µM*,/,9%,/
CSc1nnc2c3ccccc3n(CCc3ccccc3)c2n1,7.3µM*,-6%,16µM*,0,2%,-9
CCOCCCNCc1ccc(OC)c(OC)c1,-1%,9%,4%,1,-5%,-21
CCC[C@@H](CN1CCC[C@H]1CN1C(N)=NC[C@H]1CC(C)C)N1C[C@@H]([C@H](C)CC)N(CCCC2CCCC2)C1=N,21µM*,-2%,16µM*,-58*,-7%,-13

# Screening data from PubChem BioAssay.
